Laboratory results reported in the supplement of paper PMC6555819.

What was measured:
Test in all cases: PBM binding z-score (relative to random genomic background probes); higher = stronger binding; sequences stand for … in GC…GCGATTGACAGCGTAGAATGAAGG
[1] = system: FXR:RXRa (NR concentration 270 nM, RXRa partner concentration 90 nM)
Procedure, shortened: (§1)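 Scanned fluorescence from custom Agilent 4×180K protein-binding microarrays was regression-normalized. Binding z-scores use random background probes as reference. Ligand-free nuclear receptor dimers were incubated on the arrays for 1 h and detected with antibodies against each partner (one per run).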

[2] = system: LXRa:RXRa (NR concentration 270 nM, RXRa partner concentration 90 nM)
Procedure, shortened: as §1

[3] = system: LXRa homodimer (NR concentration 270 nM)
Procedure, shortened: as §1

[4] = system: LXRb:RXRa (NR concentration 270 nM, RXRa partner concentration 90 nM)
Procedure, shortened: as §1

[5] = system: LXRb homodimer (NR concentration 270 nM)
Procedure, shortened: as §1

[6] = system: PPARa:RXRa (NR concentration 270 nM, RXRa partner concentration 90 nM)
Procedure, shortened: as §1

[7] = system: PPARg:RXRa (NR concentration 180 nM, RXRa partner concentration 90 nM)
Procedure, shortened: as §1

[8] = system: PPARg:RXRa 270nM:90nM, anti-RXR (NR concentration 270 nM, RXRa partner concentration 90 nM)
Procedure, shortened: as §1

[9] = system: PPARg:RXRa 30nM:10nM, anti-RXR (NR concentration 30 nM, RXRa partner concentration 10 nM)
Procedure, shortened: as §1

[10] = system: PPARg:RXRa 90nM:30nM, anti-RXR (NR concentration 90 nM, RXRa partner concentration 30 nM)
Procedure, shortened: as §1

CGTCCAAGGTCATAGGAGGTCAGTGAAGACAGAT
PBM binding z-score [1]: 7.58 | PBM binding z-score [2]: 7.44 | PBM binding z-score [3]: 4.4 | PBM binding z-score [4]: 5.99 | PBM binding z-score [5]: 1.01 | PBM binding z-score [6]: 5.84 | PBM binding z-score [7]: 5.77 | PBM binding z-score [8]: 5.68 | PBM binding z-score [9]: 2.12 | PBM binding z-score [10]: 4.17

CCTACTGGGGCAAAGGTTACCATACTCAGTACGA
PBM binding z-score [1]: 1.74 | PBM binding z-score [2]: 1.84 | PBM binding z-score [3]: 0.187 | PBM binding z-score [4]: 2.41 | PBM binding z-score [5]: -0.355 | PBM binding z-score [6]: 6.15 | PBM binding z-score [7]: 12.1 | PBM binding z-score [8]: 10 | PBM binding z-score [9]: 12.4 | PBM binding z-score [10]: 12.2

TCTGCTAGGTCAACGATGTTCAGCTAATCTGCTA
PBM binding z-score [1]: 3 | PBM binding z-score [2]: 2.22 | PBM binding z-score [3]: -0.237 | PBM binding z-score [4]: 1.39 | PBM binding z-score [5]: -0.31 | PBM binding z-score [6]: 3.1 | PBM binding z-score [7]: 2.54 | PBM binding z-score [8]: 3.01 | PBM binding z-score [9]: 2.01 | PBM binding z-score [10]: 2.42

ACTCGGAGGACAAAGATCAGAGCTACGCCAGTGA
PBM binding z-score [1]: -0.308 | PBM binding z-score [2]: -0.42 | PBM binding z-score [3]: -0.56 | PBM binding z-score [4]: -0.616 | PBM binding z-score [5]: -0.443 | PBM binding z-score [6]: 0.399 | PBM binding z-score [7]: 1.61 | PBM binding z-score [8]: 2.24 | PBM binding z-score [9]: 0.508 | PBM binding z-score [10]: 1.43

CCTTACGGGTCTCGAGGTTATAGCACGACGAGCG
PBM binding z-score [1]: 0.0293 | PBM binding z-score [2]: 0.421 | PBM binding z-score [3]: -0.197 | PBM binding z-score [4]: 0.31 | PBM binding z-score [5]: -0.922 | PBM binding z-score [6]: 1.15 | PBM binding z-score [7]: 0.785 | PBM binding z-score [8]: 0.313 | PBM binding z-score [9]: -0.359 | PBM binding z-score [10]: -0.392

CCTGCTTGGTCATGGTCAGCTAATCTACAGTATG
PBM binding z-score [1]: -0.315 | PBM binding z-score [2]: -0.299 | PBM binding z-score [3]: -0.539 | PBM binding z-score [4]: -0.459 | PBM binding z-score [5]: -0.639 | PBM binding z-score [6]: -0.334 | PBM binding z-score [7]: -0.171 | PBM binding z-score [8]: -0.154 | PBM binding z-score [9]: -0.537 | PBM binding z-score [10]: -0.192

ACTAGCAGGCCAAGTTTGGGTCATTCAAACAAAG
PBM binding z-score [1]: 0.394 | PBM binding z-score [2]: 0.425 | PBM binding z-score [3]: -0.172 | PBM binding z-score [4]: 0.818 | PBM binding z-score [5]: -0.545 | PBM binding z-score [6]: 1.8 | PBM binding z-score [7]: 0.0288 | PBM binding z-score [8]: 0.215 | PBM binding z-score [9]: -0.284 | PBM binding z-score [10]: -0.177

TCTTGTAGATCAACAGGAGGTTAGGAAAGATCGA
PBM binding z-score [1]: -0.355 | PBM binding z-score [2]: -0.0525 | PBM binding z-score [3]: -0.326 | PBM binding z-score [4]: 0.179 | PBM binding z-score [5]: -0.324 | PBM binding z-score [6]: 0.641 | PBM binding z-score [7]: -0.123 | PBM binding z-score [8]: 1.06 | PBM binding z-score [9]: 2.59 | PBM binding z-score [10]: 1.79

CGTCAAAGTTCAAGGTAACCTAACAGAAAGCAGC
PBM binding z-score [1]: 6.46 | PBM binding z-score [2]: 5.68 | PBM binding z-score [3]: 2.88 | PBM binding z-score [4]: 3.53 | PBM binding z-score [5]: 0.767 | PBM binding z-score [6]: 5.05 | PBM binding z-score [7]: 4.79 | PBM binding z-score [8]: 5.23 | PBM binding z-score [9]: 1.93 | PBM binding z-score [10]: 3.95

GCGACTGGGGCAAAGCAGGTGACCATAAGGTTGG
PBM binding z-score [1]: -0.334 | PBM binding z-score [2]: -0.7 | PBM binding z-score [3]: -0.835 | PBM binding z-score [4]: -0.574 | PBM binding z-score [5]: -1.48 | PBM binding z-score [6]: 1.09 | PBM binding z-score [7]: 0.993 | PBM binding z-score [8]: 1.27 | PBM binding z-score [9]: -0.349 | PBM binding z-score [10]: 0.239

CCTATTAGTTGACCATAAGGGCAACCTAAGCTCG
PBM binding z-score [1]: 1.15 | PBM binding z-score [2]: 0.43 | PBM binding z-score [3]: 0.487 | PBM binding z-score [4]: 0.701 | PBM binding z-score [5]: 0.685 | PBM binding z-score [6]: 0.846 | PBM binding z-score [7]: 0.521 | PBM binding z-score [8]: 0.842 | PBM binding z-score [9]: 0.125 | PBM binding z-score [10]: 0.491

CATGCTAGGTCATGGTCAGCTAATCTACAGTATG
PBM binding z-score [1]: 3.66 | PBM binding z-score [2]: 3.18 | PBM binding z-score [3]: 0.549 | PBM binding z-score [4]: 1.79 | PBM binding z-score [5]: -0.0133 | PBM binding z-score [6]: 3.24 | PBM binding z-score [7]: 2.36 | PBM binding z-score [8]: 2.83 | PBM binding z-score [9]: 1 | PBM binding z-score [10]: 2.3

GCAGACAGGTGAAACGCAGGTTACTCAGGGTGGC
PBM binding z-score [1]: -0.0153 | PBM binding z-score [2]: 0.86 | PBM binding z-score [3]: -0.533 | PBM binding z-score [4]: 0.216 | PBM binding z-score [5]: -0.875 | PBM binding z-score [6]: 1.06 | PBM binding z-score [7]: 0.535 | PBM binding z-score [8]: 0.0459 | PBM binding z-score [9]: -0.6 | PBM binding z-score [10]: -0.266

CAAACCAGGTCACCGGAAGGTCAAAGTCCGCATG
PBM binding z-score [1]: 7.26 | PBM binding z-score [2]: 6.79 | PBM binding z-score [3]: 5.52 | PBM binding z-score [4]: 6.01 | PBM binding z-score [5]: 1.71 | PBM binding z-score [6]: 6.08 | PBM binding z-score [7]: 7.88 | PBM binding z-score [8]: 6.92 | PBM binding z-score [9]: 4.07 | PBM binding z-score [10]: 6.45

AGGATGAGGTTATACGTAGATCAGGGAAGAAAGT
PBM binding z-score [1]: 2.42 | PBM binding z-score [2]: 1.94 | PBM binding z-score [3]: 0.445 | PBM binding z-score [4]: 2.03 | PBM binding z-score [5]: 0.715 | PBM binding z-score [6]: 2.62 | PBM binding z-score [7]: 1.16 | PBM binding z-score [8]: 1.11 | PBM binding z-score [9]: 0.501 | PBM binding z-score [10]: 0.724

TTACCAAGGAGAAGGTCGTTGATCCCTCTGTAGA
PBM binding z-score [1]: 1.21 | PBM binding z-score [2]: 1.19 | PBM binding z-score [3]: -0.0479 | PBM binding z-score [4]: 0.995 | PBM binding z-score [5]: -0.829 | PBM binding z-score [6]: 1.18 | PBM binding z-score [7]: 0.529 | PBM binding z-score [8]: 2.23 | PBM binding z-score [9]: 1.24 | PBM binding z-score [10]: 1.77

CGGACTAGGTCATTGACAGGACAGTGAATAGTAA
PBM binding z-score [1]: 3.76 | PBM binding z-score [2]: 2.45 | PBM binding z-score [3]: 0.229 | PBM binding z-score [4]: 1.86 | PBM binding z-score [5]: -0.21 | PBM binding z-score [6]: 4.05 | PBM binding z-score [7]: 6.69 | PBM binding z-score [8]: 5.73 | PBM binding z-score [9]: 2.87 | PBM binding z-score [10]: 4.89

ACTTACGCGTCAACGAGGTTATAGCACGCGTATA
PBM binding z-score [1]: 0.0989 | PBM binding z-score [2]: 0.589 | PBM binding z-score [3]: -0.0981 | PBM binding z-score [4]: 0.964 | PBM binding z-score [5]: 0.0457 | PBM binding z-score [6]: 1.35 | PBM binding z-score [7]: 0.862 | PBM binding z-score [8]: 0.282 | PBM binding z-score [9]: 0.115 | PBM binding z-score [10]: 0.253

TTACCAAGGTGAAGGTCGTTGACCCCTCTGTAGA
PBM binding z-score [1]: 6.12 | PBM binding z-score [2]: 5.25 | PBM binding z-score [3]: 2.15 | PBM binding z-score [4]: 4.5 | PBM binding z-score [5]: -0.739 | PBM binding z-score [6]: 4.34 | PBM binding z-score [7]: 3.79 | PBM binding z-score [8]: 4.59 | PBM binding z-score [9]: 2.37 | PBM binding z-score [10]: 3.77

CGTCCAAGGTCAATGCTAGGTCAGTCAAAGCATT
PBM binding z-score [1]: 6.9 | PBM binding z-score [2]: 5.33 | PBM binding z-score [3]: 3 | PBM binding z-score [4]: 4.39 | PBM binding z-score [5]: 0.815 | PBM binding z-score [6]: 4.98 | PBM binding z-score [7]: 4 | PBM binding z-score [8]: 4.84 | PBM binding z-score [9]: 1.11 | PBM binding z-score [10]: 3.32

GCTCGGAGGACAAGGGCAGAGCTTTGTCCGTAGA
PBM binding z-score [1]: -0.487 | PBM binding z-score [2]: -0.674 | PBM binding z-score [3]: -0.975 | PBM binding z-score [4]: -1.04 | PBM binding z-score [5]: -1.47 | PBM binding z-score [6]: -0.451 | PBM binding z-score [7]: -0.879 | PBM binding z-score [8]: -0.532 | PBM binding z-score [9]: -1.18 | PBM binding z-score [10]: -0.777

TCATATAGGTAAAAGGGGAAAGTCGGTGTGGTAA
PBM binding z-score [1]: 1.2 | PBM binding z-score [2]: 0.984 | PBM binding z-score [3]: 0.33 | PBM binding z-score [4]: 1.32 | PBM binding z-score [5]: 0.445 | PBM binding z-score [6]: 3.75 | PBM binding z-score [7]: 6.27 | PBM binding z-score [8]: 6.98 | PBM binding z-score [9]: 6.37 | PBM binding z-score [10]: 7.9

CGTCCAAGGTCAGAGAGGTCTGTGAATGCCGAGT
PBM binding z-score [1]: 4.66 | PBM binding z-score [2]: 3.14 | PBM binding z-score [3]: 0.0313 | PBM binding z-score [4]: 2.1 | PBM binding z-score [5]: -0.51 | PBM binding z-score [6]: 3.92 | PBM binding z-score [7]: 2.27 | PBM binding z-score [8]: 2.64 | PBM binding z-score [9]: 0.0649 | PBM binding z-score [10]: 1.45

TCATATAGGGAAATGCTAGGTGAAAGTCCGATCT
PBM binding z-score [1]: 1.31 | PBM binding z-score [2]: 0.732 | PBM binding z-score [3]: 0.053 | PBM binding z-score [4]: 0.609 | PBM binding z-score [5]: -0.0156 | PBM binding z-score [6]: 0.83 | PBM binding z-score [7]: 0.563 | PBM binding z-score [8]: 2.3 | PBM binding z-score [9]: 3.82 | PBM binding z-score [10]: 2.91
